Compound activity: PubChem, Sanford-Burnham Center for Chemical Genomics
Most compounds without a hit are left out; they make up all but 3% or so of the library.
SENP6 block = inhibitors of human SENP6 protease; Recombinant SENP6 catalytic domain, aminoluciferin luminescence; inhibition, % at 10 µM; 330,000 compounds, 1.8% hits; AID 2599;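 active = inhibition above about 50% at the single tested dose, limit read from the data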;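 note: plate controls were DMSO wells with enzyme for no effect and DMSO wells lacking enzyme for full effect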
Target sequence (Q9GZR1 628-1112 limits assumed): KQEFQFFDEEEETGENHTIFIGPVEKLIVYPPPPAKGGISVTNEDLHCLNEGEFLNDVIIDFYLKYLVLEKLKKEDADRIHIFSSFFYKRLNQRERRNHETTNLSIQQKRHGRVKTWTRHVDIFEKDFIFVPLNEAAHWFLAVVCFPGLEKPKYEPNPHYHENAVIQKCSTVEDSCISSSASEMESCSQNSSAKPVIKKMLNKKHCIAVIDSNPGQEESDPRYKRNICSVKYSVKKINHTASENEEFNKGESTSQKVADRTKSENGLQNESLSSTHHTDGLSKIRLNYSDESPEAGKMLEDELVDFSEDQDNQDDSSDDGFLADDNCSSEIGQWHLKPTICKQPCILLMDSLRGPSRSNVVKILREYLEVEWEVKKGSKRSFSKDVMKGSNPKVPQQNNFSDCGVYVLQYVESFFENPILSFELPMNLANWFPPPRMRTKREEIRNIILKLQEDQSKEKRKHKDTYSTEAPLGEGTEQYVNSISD
SENP8 block-1 = blocks human SENP8 cleavage of Nedd8 substrate; Q96LD8; inhibition, % at 20 µM; 360,000 compounds, 0.64% hits; recombinant SENP8, Nedd8 substrate fluorescence; in the data active = inhibition mostly above about 40%, no sharp cut-off; inactive = mostly below about 27%
Target sequence (Q96LD8 whole entry, looked up): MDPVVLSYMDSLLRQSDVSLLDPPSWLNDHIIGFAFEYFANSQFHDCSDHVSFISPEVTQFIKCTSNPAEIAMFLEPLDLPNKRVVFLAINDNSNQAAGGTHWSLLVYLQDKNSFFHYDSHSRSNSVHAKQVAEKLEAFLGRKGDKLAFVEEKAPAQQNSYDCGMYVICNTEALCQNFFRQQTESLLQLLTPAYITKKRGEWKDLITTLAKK
PPC-1+TRAIL kill = kills PPC-1 cancer cells in the presence of TRAIL; cell killing (% activity), % at 4 µM or 5 µM; 220,000 compounds, 0.41% hits; AID 1443; PPC-1 cells + TRAIL, ATPLite viability luminescence;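 active = cell killing above 50% in the first pass at 4 µM, then a duplicate retest at 5 µM averaging 50% or more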;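 note: plate controls were cells with TRAIL plus DMSO for no effect and medium-only wells lacking cells for full effect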
TRAIL sens C8 = sensitizes caspase-8 expressing cells to TRAIL | NB7+C8 cells + TRAIL, ATPlite viability luminescence | 360,000 compounds, 1% hits | inhibition (viability loss, TRAIL sensitization), % at 10 µM | AID 624354;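 active = compounds causing at least 50% loss of cell viability in the single-dose screen, relative to plate controls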
SENP7 inh = inhibitors of human SENP7 protease; Q9BQF6; recombinant SENP7, Z-RLRGG-aminoluciferin luminescence, 40 min; inhibition, % at 5 µM; 330,000 compounds, 1.5% hits; AID 434973;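 active = inhibition above about 50% at the single test dose, limit read from the data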;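 note: plate controls were DMSO with enzyme for no effect and no enzyme buffer wells for full effect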
SENP8 block-2 = blocks the human protease SENP8. 330,000 compounds, 1.2% hits. Q96LD8. inhibition, % at 10 µM. AID 2540. purified SENP8, Z-RLRGG-aminoluciferin cleavage, luminescence; in the data active = inhibition above about 50%
SENP8 conf = confirmation of human SENP8 protease inhibitors; inhibition, % at 12.5 µM; 6,200 compounds, 40% hits; AID 488912; shares compounds with SENP7 inh; Recombinant SENP8, Z-RLRGG-aminoluciferin luminescence, 60 min;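 active = mean inhibition across replicates above about 50%, limit read from the data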
SENP6 conf = human SENP6 inhibition, confirmed. shares compounds with SENP7 inh. recombinant SENP6, Z-RLRGG-aminoluciferin luminescence. inhibition, % at 12.5 µM. 6,200 compounds, 58% hits
SENP7 conf = human SENP7 inhibition, confirmed | shares compounds with SENP7 inh | 6,200 compounds, 69% hits | AID 488917 | recombinant SENP7, Z-RLRGG-aminoluciferin luminescence, 40 min | inhibition, % at 12.5 µM
Casp3 select = inhibits human caspase-3 in SENP selectivity test | shares compounds with SENP7 inh | purified caspase-3, Z-DEVD-aminoluciferin luminescence, 60 min | inhibition, % at 12.5 µM | 6,200 compounds, 60% hits | AID 488918;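 active = mean inhibition above about 50%, limit read from the data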;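 note: plate controls were enzyme with DMSO for no effect and wells without caspase-3 for full effect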
SENP luc ctr = interferes with luciferase luminescence in SENP counter-screen; shares compounds with SENP7 inh; 6,200 compounds, 39% hits; Pre-incubated SENP8/Z-RLRGG-aminoluciferin, luciferase luminescence interference; inhibition, % at 12.5 µM;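 active = mean inhibition above about 50% when retested at one dose, limit read from the data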;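 note: plate controls were DMSO wells with completed reaction for no effect and substrate without enzyme for full effect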
The depositor's hits bear a star; i = inactive; / = not tested or not shown.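 Rule for the calls, unless noted: active = mean inhibition above about 50% in the one-dose retest (limit read from the data); inactive = the rest.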

SMILES | SENP6 block | SENP8 block-1 | PPC-1+TRAIL kill | TRAIL sens C8 | SENP7 inh | SENP8 block-2 | SENP8 conf | SENP6 conf | SENP7 conf | Casp3 select | SENP luc ctr
CS/C(N)=N/C(=S)Nc1cccc(Cl)c1 | 58* | 22 | 12 | 6 | 21 | 5 | 72* | 68* | 88* | 57* | 76*
CN(C(=O)c1cccc(NC(=O)c2ccco2)c1)c1ccccc1 | -2 | 8 | / | -11 | -7 | 9 | / | / | / | / | /
CN1CCSc2ccc(C(=O)Nc3cc(F)ccc3F)cc21 | 88* | -421 | 38 | 9 | 89* | 76* | 86* | 86* | 96* | 79* | 25
CCCC(=O)N1CCC1(C)C(=O)Nc1cccc(OC(C)C)c1 (centres undefined) | / | 12 | / | 19 | / | / | / | / | / | / | /
c1ccc(Nc2ccccc2Nc2ccccn2)nc1 | 16 | -1 | 26 | -22 | 22 | 4 | / | / | / | / | /
O=NN(CCCl)C(=O)NCC1=C[N+](=O)CC=C1 | / | 4 | / | -1 | / | / | / | / | / | / | /
Cc1ccc(/C=N/NC(=O)c2ccc3ccccc3c2)s1 | -12 | -96 | / | 29 | -3 | -5 | / | / | / | / | /
COC(=O)c1cc(NC(=O)c2cc3ccccc3o2)cc(C(=O)OC)c1 | -26 | 9 | / | 4 | -16 | 3 | / | / | / | / | /
CCOC(=O)c1cc2c(=O)c3cc(C)ccc3oc2nc1C | 45 | -20 | / | 23 | 92* | 71* | 25 | 31 | 32 | 60* | 10
CC(C)(C)C(=O)CSc1nc2c(c(-c3cccs3)c1C#N)CCC2 | 5 | -222 | 6 | 6 | -5 | -2 | / | / | / | / | /
COc1ccc(-c2cn(Cc3ccc(C(N)=O)cc3)c(-c3ccncc3)n2)cc1 | 72* | -494 | / | 39 | 68* | 61* | 71* | 69* | 91* | 76* | 54*
COc1ccc(Nc2ccc(C(F)(F)F)cc2[N+](=O)[O-])cn1 | -19 | 16 | / | -12 | 2 | 3 | / | / | / | / | /
Cc1ccc(NC(=O)CCS(=O)(=O)c2cccc3nonc23)c(Br)c1 | -2 | 2 | / | -2 | 9 | 0 | / | / | / | / | /
Cc1cc(O)c(C=Nc2ccc(N3CCOCC3)cc2)c(C)c1Cl | 57* | 22 | / | -1 | 82* | 38 | 10 | 11 | 8 | 28 | 3
CC(C)CN(C(=O)COC(=O)C12CC3CC(CC(C3)C1)C2)c1c(N)n(Cc2ccccc2)c(=O)[nH]c1=O | 4 | 10 | / | 8 | 5 | -5 | / | / | / | / | /
O=C(Nc1nc2c(F)cc(F)cc2s1)c1ccco1 | 88* | -81 | / | 10 | 78* | 74* | 60* | 88* | 96* | 90* | 34
CC(C)n1cc(/C=N/Nc2ccc(C(=O)O)cc2)c2ccccc21 | 82* | -286 | / | -17 | 61* | 80* | 90* | 89* | 96* | 61* | 55*
O=C(O)c1cccc(Nc2ccnc(Nc3cccc(C(=O)O)c3)n2)c1 | 94* | 19 | / | -1 | 98* | 90* | 96* | 98* | 102* | 95* | 77*
S=C(c1ccc(OCc2ccccc2)cc1)N1CCCC1 | 60* | 16 | / | -1 | 61* | 47 | 42 | 37 | 55* | 27 | 26
O=C(N/N=C/c1ccccc1)c1[nH]ncc1Br | 91* | 6 | 12 | 27 | 95* | 86* | 89* | 88* | 98* | 95* | 40
Cc1ccc(-c2nc3ccccc3c(=O)o2)cc1 | 54* | -16 | / | 36 | 45 | 7 | 39 | 32 | 47 | 22 | 33
Oc1c(/C=N/c2ccccn2)sc2ccccc12 | 98* | -58 | 2 | -9 | 95* | 95* | 96* | 97* | 102* | 96* | 13
O=C1NC[C@H](CCCCN2C[C@H](Cc3ccc(O)cc3)N(CCc3ccc(O)cc3)C(=O)C2=O)N(CCc2ccc(O)cc2)C1=O | / | 12 | / | 7 | / | / | / | / | / | / | /
CN(C(=O)c1cc2ccccc2oc1=O)C1(C)CCS(=O)(=O)C1 (centres undefined) | -5 | 16 | 10 | -1 | 7 | -3 | / | / | / | / | /
c1ccc(C2=NN(c3ccccc3)CC2)cc1 | 6 | -450 | 21 | -13 | 59* | 57* | 13 | 24 | 32 | 40 | 37
SMILES | SENP6 block | SENP8 block-1 | PPC-1+TRAIL kill | TRAIL sens C8 | SENP7 inh | SENP8 block-2 | SENP8 conf | SENP6 conf | SENP7 conf | Casp3 select | SENP luc ctr
O=C(Cc1cccs1)Nc1ccccc1C(=O)O | 63* | 6 | 1 | -10 | 31 | 45 | 52* | 50* | 84* | 88* | 71*
CCOC(=O)C1=C(COC(=O)c2ccc([N+](=O)[O-])s2)NC(=O)NC1C (centres undefined) | 75* | 32 | / | 47 | 44 | 76* | 82* | 87* | 52* | 18 | -3
CC(C)c1ccc(OCc2nc(-c3ccccn3)no2)c(Br)c1 | 85* | 29 | -2 | 15 | 69* | 67* | 74* | 82* | 93* | 63* | 70*
COc1ccc(CNC(=O)COC(=O)c2c(NC(C)=O)sc(C)c2C)cc1OC | / | -80 | / | 11 | / | / | / | / | / | / | /
CN(CC(=O)Nc1ccc(F)c(F)c1F)C(=O)Cc1ccc2c(c1)OCCO2 | -16 | 1 | / | -17 | 13 | -1 | / | / | / | / | /
Cc1ccc([N+](=O)[O-])cc1N | 2 | 16 | 20 | -4 | 3 | -1 | / | / | / | / | /
O=C(NC1(O)C(=O)c2ccccc2C1=O)c1c(Cl)cccc1Cl | 65* | 97* | 18 | -6 | 60* | 64* | 67* | 86* | 75* | 9 | 6
CCOC(=O)Sc1nc2ncncc2[nH]1 | / | 8 | / | 10 | / | / | / | / | / | / | /
CC(OC(=O)c1cc(=O)[nH]c2ccccc12)C(=O)NC1CCCC1 (centres undefined) | 11 | -271 | / | -1 | 6 | 8 | / | / | / | / | /
CC(=O)O[C@H]1[C@@H](O)[C@H](O)[C@H](Oc2c(O)c(C)c3c4c2[C@@H](C)CC[C@@H]4[C@@H](C)C[C@H]3C=C(C)C)O[C@H]1C | 12 | 19 | / | -1 | 3 | 4 | / | / | / | / | /
O=C(Nc1ccc2[nH]c(=O)[nH]c2c1)Nc1ccc(F)cc1F | -11 | -1 | 5 | 0 | -2 | -9 | / | / | / | / | /
Oc1ccc(/C=N/Nc2cc(N3CCCC3)nc(N3CCCC3)n2)cc1 | 49 | 4 | 4 | 9 | 78* | 36 | 11 | 61* | 79* | 10 | 7
COc1ccc2c(c1)Cc1sc(NC(=O)c3ccccc3)nc1-2 | 95* | -24 | 20 | 16 | 90* | 91* | 4 | 65* | 88* | 66* | 24
